Data published in PubChem BioAssay (Tox21).
Inconclusive results are not listed. Where a call stands in place of a potency, no number is given. Activity calls are given as the source filed them. Unless noted, calls follow the shape of the dose curve; as a rule, active = well fitted cell-killing curve with a large enough effect in the repeat runs; inconclusive = weak or mixed curves, or effect the other way; inactive = no such curve, though single readings can be large or run the other way.
Also: nearly all actives have a fitted effect of over 50% in size.

Assay: qHTS assay to identify small molecule agonists of the endoplasmic reticulum stress response signaling pathway - cell viability counter screen (AID 1159517; calls by dose curve; also: potency is read from the fitted curve at half-maximal effect)
Details: ESRE-bla HeLa viability, CellTiter-Glo luminescence, 5 h; series mostly up to 61 µM
How it was run: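 ESRE-bla HeLa cells, 1,500 per well, seeded overnight then treated with compounds for 5 hr at 37 C. After the beta-lactamase read, viability in the same wells is measured by CellTiter-Glo luminescence after 30 min at room temperature.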
In the case of CCCC(CC)CCCCCCCN (stereo unspecified), the Potency is reported as 39.9 µM (active). In the case of O=Nc1ccc(NO)cc1, the Potency is reported as “inactive”. With NC(=O)c1nc(-c2cccc(-c3cc(F)ccc3OCC(F)(F)C(F)(F)F)c2)n[nH]1 the Potency was 61.6 µM (active). In the case of CCCCCCCCCCOCC(O)CN (stereo unspecified), the Potency is reported as 21.3 µM (active). In the case of COc1ccccc1OCCNCC(O)COc1cccc2[nH]c3ccccc3c12 (stereo unspecified), the Potency is reported as “inactive”. With COc1ccc2sc(C(=O)Nc3nnn[nH]3)c(OC(C)C)c2c1 the Potency was 19.4 µM (active). With CN(C)c1ccc(N=NS(=O)(=O)O)cc1 the Potency was “inactive”. With CCCSS/C(CCO)=C(\C)N(C=O)Cc1cnc(C)nc1N the Potency was “inactive”. In the case of Oc1ccc(-c2ccccc2)c(Cl)c1, the Potency is reported as “inactive”. For Cc1ccc(-n2[nH]c(C)c(N=Nc3cccc(-c4cccc(C(=O)O)c4)c3O)c2=O)cc1C, the Potency was “inactive”. With CCCCC(CC)COC(=O)c1ccc(O)cc1 (stereo unspecified) the Potency was 49 µM (active). In the case of CCCCCCCCCCCCN(CCO)CCO, the Potency is reported as 43.5 µM (active). With CC(C)(C)c1cc(/C=C2\SC(=N)NC2=O)cc(C(C)(C)C)c1O the Potency was 54.9 µM (active). For CCCCCCC(C)OC(=O)COc1nc(F)c(Cl)c(N)c1Cl (stereo unspecified), the Potency was 54.9 µM (active). For Cc1c(-c2ccc(O)cc2)n(Cc2ccc(OCCN3CCCCCC3)cc2)c2ccc(O)cc12, the Potency was “inactive”. In the case of Clc1ccc(C(Cn2ccnc2)OCc2ccsc2Cl)c(Cl)c1 (stereo unspecified), the Potency is reported as “inactive”.

Assay: qHTS assay to identify small molecule antagonists of the retinoid-related orphan receptor gamma (ROR-gamma) signaling pathway - cell viability counter screen (AID 1159520)
Details: Tet-on RORgamma CHO cells viability, ATP luminescence, 16 h; series mostly up to 92.4 µM
How it was run: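 Tet-on ROR gamma CHO cells were given compounds for 2 hr, then doxycycline hyclate at 1 uM final, and incubated 16 hr at 37 C. Viability was measured as ATP content by CellTiter-Glo luminescence.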
For CO[Si](CCCNCCNCCN)(OC)OC, the Potency was “inactive”. In the case of CCc1ccc(C)nc1, the Potency is reported as “inactive”. In the case of Cc1cc(=O)[nH]c(=O)[nH]1, the Potency is reported as “inactive”. In the case of CS(C)(=O)=O, the Potency is reported as “inactive”. In the case of CCCCCCCCC(C)=O, the Potency is reported as “inactive”. With NCCCCCCNCCCCCCN the Potency was “inactive”. For Cc1cnccn1, the Potency was “inactive”. For CC(COC(=O)c1ccccc1)OC(=O)c1ccccc1 (stereo unspecified), the Potency was “inactive”. In the case of CC(C)=CCCC(C)CCOC(=O)C(C)C (stereo unspecified), the Potency is reported as “inactive”. With O=S(O)O the activity, negative = cytotoxicity was 14% [at 19 µM] (inactive). With C=C(C)CCCC the Potency was “inactive”. With OCCCCl the Potency was “inactive”. With COc1ccc(C#N)cc1 the Potency was “inactive”. In the case of CCOB(OCC)OCC, the Potency is reported as “inactive”. For O=S(=O)(O)c1cc(S(=O)(=O)O)c2ccc3c(S(=O)(=O)O)cc(S(=O)(=O)O)c4ccc1c2c43, the activity, negative = cytotoxicity was 3.7% [at 19 µM] (inactive). In the case of c1cc[nH]c1, the Potency is reported as “inactive”. In the case of CC1(C)C(=O)N(CO)C(=O)N1CO, the Potency is reported as “inactive”. With CCO[Si](C)(C)OCC the Potency was “inactive”. In the case of O=c1cccc[nH]1, the Potency is reported as “inactive”. With CC(C)=CCCC(C)O (stereo unspecified) the Potency was “inactive”.
